From PubChem
ssDAF12 agonist: S. stercoralis DAF-12 nuclear receptor activators, primary screen, cell-based, luminescence, HEK293, GRIP1 co-expression, lit1-tk-luc; HEK293 ssDAF-12/GRIP1 lit1-tk-luc reporter; % of 3 µM dafachronic acid response; activation, % at 6.8 µM; 1% of 370,000 active; AID 652126, 2013;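 active means activation above the mean over all tested compounds plus 3 SD, cut at about 0.9% in these data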;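 further: 0% = DMSO-only wells and 100% = 3 µM delta7-dafachronic acid wells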
hcDAF-12 act: H. contortus DAF-12 nuclear receptor activators, primary screen, cell-based, luminescence, HEK293, lit1-tk-luc reporter | activation, % at 6.8 µM | HEK293 hcDAF-12 lit1-tk-luc reporter; 0% DMSO, 100% Δ7-dafachronic acid | 1.4% of 370,000 active | AID 652067, 2013;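 active means activation above the mean of all tested compounds plus 3 SD, cut at about 5.5% in these data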;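 further: 100% = response to 3 µM Δ7-dafachronic acid high control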
SMARCA2 act: SMARCA2 (BRM) function activators, primary screen, cell-based, luminescence, high throughput | MG213 cells, MMTV-luciferase reporter, dexamethasone, overnight | 1% of 370,000 active | AID 652017, 2013 | activation, % at 9.1 µM; in the data active means activation above about 7.8%;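 further: 0% = vehicle wells and 100% = reference activator wells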
hgDAF-12 ag: H. glycines DAF-12 receptor agonists, primary screen, cell-based, luminescence, HEK293, GAL4 fusion, UAS-luciferase; Nuclear hormone receptor DAF-12 (Heterodera glycines), GAL4 fusion; HEK293 GAL4-hgDAF12 UAS-luciferase reporter, agonist luminescence; normalized to butyrate control; 1.8% of 370,000 active; activation, % at 6.8 µM; AID 687014, 2013;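 active means activation above a cutoff set at the mean of all screened compounds plus 3 SD, cut at about 10% in these data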;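 further: 0% = DMSO wells and 100% = sodium butyrate wells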
DAX1 inh-1: DAX1 (NR0B1) inhibitors, primary screen, cell-based, HEK293, Gal4-DAX1, luciferase luminescence | inhibition, % at 6.75 µM | Nuclear receptor subfamily 0 group B member 1 (Homo sapiens), P51843 | 0.99% of 340,000 active | HEK293 Gal4-DAX1 luciferase reporter;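 active means inhibition above the mean over all tested compounds plus 3 SD, cut at about 4.2% in these data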;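 further: 0% = DAX1-transfected cells with DMSO and 100% = empty-vector control cells with DMSO; inhibition shows as a rise in luminescence from relieved DAX1 repression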
Target sequence (P51843 207-470 limits assumed): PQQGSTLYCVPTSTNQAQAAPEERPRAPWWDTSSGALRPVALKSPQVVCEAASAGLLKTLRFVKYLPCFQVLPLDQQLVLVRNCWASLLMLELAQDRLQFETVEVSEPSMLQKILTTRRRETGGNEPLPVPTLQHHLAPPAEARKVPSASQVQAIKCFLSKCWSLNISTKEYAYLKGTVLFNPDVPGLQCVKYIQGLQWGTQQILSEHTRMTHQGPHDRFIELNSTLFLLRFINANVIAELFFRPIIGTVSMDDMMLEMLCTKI
DAX1 inh-2: DAX1 (NR0B1) inhibitors on StAR promoter, primary screen, cell-based, luminescence, SF-1 (NR5A1), full-length DAX-1. HEK293T StAR-luciferase reporter, SF-1/DAX-1 repression relief. inhibition, % at 6.8 µM. 1.1% of 370,000 active. AID 652010, 2013;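 active means inhibition above the mean over all tested compounds plus 3 SD, cut at about 3.6% in these data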;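 further: 0% = DAX-1 cells with DMSO and 100% = cells lacking DAX-1 with DMSO; higher inhibition means more luminescence from relief of DAX-1 repression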
Starred values were filed as active, the others as inactive; x = no result given. In the library only some 4.8% were active in any assay of this set; here they are far more common.

SMILES	ssDAF12 agonist	hcDAF-12 act	SMARCA2 act	hgDAF-12 ag	DAX1 inh-1	DAX1 inh-2
COCCCn1c(=O)/c(=C\c2cccc(OC)c2OC)s/c1=C(/C#N)C(=O)Nc1ccc(C(=O)O)cc1	-1	1	-3	-2	4.3*	0
O=C(O)c1nccnc1C(=O)NCCc1c[nH]c2ccccc12	0	5.6*	-2	-1	1	0
CSCCC(NC(C)=O)C(=O)Oc1ccc2c3c(c(=O)oc2c1)CCCC3 (configuration not stated)	-2	-1	-3	-2	0	-1
CCOc1ccc(/C=N/NC(=O)c2nnn(-c3nonc3N)c2-c2ccc(OCC)cc2)cc1	-1	-1	-2	-1	1	0
CC(c1cccs1)N(Cc1ccco1)C(=S)Nc1ccc(F)c(Cl)c1 (configuration not stated)	-1	0	0	-2	1	1
C[C@@H](NC(=O)/C(C#N)=C/c1ccc(O)c(O)c1)c1ccccc1	-1	-2	-5	-5	0	0
CCCN(CCC)CCNC(=O)c1cc2c(=O)n(CC)c3ccccc3c2s1	0	4	4	-2	4.6*	2
CC1(C)Cc2c(cnn2-c2ccccc2)C(=O)/C1=N\NC(=O)c1ccccc1N	0	-2	-2	1	1	0
CCOC(=O)Nc1cccc2ccccc12	-2	-2	3	0	0	0
COC(=O)Cn1c(C(O)c2ccccc2)nc2ccccc21 (configuration not stated)	1.7*	2	0	-1	3	0
Cc1cc2c(cc1C)-n1nnnc1C(N1CCN(c3ccccn3)CC1)C(c1ccc3c(c1)OCO3)=N2 (configuration not stated)	0	6.3*	4	8	x	1
O=C(N/N=C/c1ccncc1)NC1CCCCC1	-1	0	0	1	5.9*	0
Cc1sc(N/N=C/c2ccco2)nc1-c1ccccc1	1.4*	3	1	5	-1	0
O=C(Nc1c(-c2ccccc2)nc2ccccn12)c1ccco1	-2	-1	0	-2	1	0
Cc1ccc(CC(=O)N2CCN(c3ccc([N+](=O)[O-])cc3)CC2)cc1	-1	-4	-1	-1	-2	-1
CCC[C@H]1CC(=O)C=C(c2ccc(OC)cc2)ON1C(=O)OC(C)(C)C	-1	-2	-2	0	-1	-2
O=C1c2ccccc2NC(c2ccccc2Cl)N1N=C1CCCCCC1 (configuration not stated)	0	3	4	10*	1	2
CCCCCOc1ccc(Cn2ccnc2)cc1[N+](=O)[O-]	-2	-2	1	-3	-3	0
O=C(O)Cn1c(SCc2ccccc2)nc2ccccc21	-1	-1	-3	-1	1	0
CC(=O)c1ccc(NC(=O)CN2C(=O)/C(=C/C=C/c3ccccc3)SC2=S)cc1	0	6.5*	0	3	-1	0
CC(SCc1ccccc1)C(=O)Nc1ccccc1-c1ccccc1 (configuration not stated)	-1	6.1*	1	0	1	0
Fc1ccc(OCCOCCOc2cccc3[nH]ccc23)cc1	-2	-2	-1	1	2	0
COc1ccccc1NC(=O)Nc1ccc2c(c1)nnn2C	-1	2	1	0	1	2
CCOCC(=O)Nc1nc2ccc(OC)cc2s1	0	2	7	10	2	2
CCN(C(=O)c1sc(N)c(C#N)c1C)C1CCCCC1	-1	-2	-3	2	0	1
SMILES	ssDAF12 agonist	hcDAF-12 act	SMARCA2 act	hgDAF-12 ag	DAX1 inh-1	DAX1 inh-2
CC(C)(C)n1ncc2c(=O)n(CC(=O)Nc3ccc(Cl)cc3)cnc21	-1	-2	-1	0	0	0
COc1ccc2nc(NNC(=O)C3COc4ccccc4O3)sc2c1 (configuration not stated)	1.3*	6.2*	-2	6	0	0
COc1ccc(C(=O)NCC(=O)N2CCNC(=O)C2)cc1OC	-1	1	0	1	1	0
O=C(Nc1nc2cc3c(cc2s1)OCO3)c1ccc(N2C(=O)CCC2=O)cc1	1.4*	0	-1	1	1	0
COc1ccc(C(=O)NCCSc2ccccn2)cc1	0	6.4*	5	12*	0	3
Cc1ccc(NC(=O)C2CCCN(c3ncccn3)C2)cc1F (configuration not stated)	1	2	6	12*	1	3
COc1cc(/C=N/NC(=O)C(=O)N2CCCCCC2)ccc1O	0	-1	-3	1	2	-1
S=C(c1ccc(-c2ccccc2Cl)o1)N1CCCCC1	1	3	-1	12*	1	3
COCCNC(=O)C(c1ccc(Cl)cc1)N(Cc1ccco1)C(=O)CCC(=O)Nc1ccccn1 (configuration not stated)	-1	2	-1	3	8.8*	0
COc1ccc(C(=O)NC2CCCCCC2)cc1S(=O)(=O)N1CCCc2ccccc21	-1	0	-3	0	-1	0
CCOC(=O)c1sc(-c2ccc(OC)cc2)cc1N	0	4	6	12*	3	2
CC(NC(=O)CCc1nnc(C2(c3ccc(Cl)cc3)CCC2)o1)C1CC1 (configuration not stated)	0	0	1	3	4.4*	0
COc1ccc(OC)c(-c2nnc(SCC(=O)N3CCOCC3)o2)c1	-1	-1	-1	-1	0	1
COc1ccc(OC)c(Nc2nc(NCc3ccco3)nc(N)c2[N+](=O)[O-])c1	-1	0	-1	2	x	-1
O=C1CSC(c2cccnc2)N1CC1CC1 (configuration not stated)	0	0	-1	1	4.8*	-1
CC(=O)Nc1ccccc1P(=O)(c1ccccc1)c1ccccc1OC(C)=O (configuration not stated)	0	-1	-4	-1	4.5*	0
CCC(=O)Nc1ccc(Nc2ccccc2)cc1	-1	3	0	2	1	0
